PubChem BioAssay AID1159580 (chemical genetic matrix, 2015)
The campaign covered roughly 5,500 compounds. About 2,000 (36%) were called active. Not shown: some 18% with an inconclusive outcome. Some of the results follow. Unmarked numbers belong to inactive results. No stated cut-off is given here; in the data, active means normalized growth mostly below about 0.91 (no sharp cut-off); inconclusive means no clear call, values can overlap the other calls; inactive means mostly above about 0.92.

Test: chemical genetic growth profiling, strain panel (AID 1159580);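 further: tested at 20 µM; growth read once vehicle control cultures reached saturation at 30 °C; 1 = growth at the plate median or of vehicle wells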
Details: S. cerevisiae deletion strains, growth OD

O=c1[nH]c(=O)c2nc3ccccc3nc2[nH]1
normalized growth (locus YAL040C, strain CLN3, stronger effect = lower value): 0.979 | normalized growth (locus YER002W, strain NOP16, stronger effect = lower value): 1 | normalized growth (locus YGR078C, strain PAC10, stronger effect = lower value): 1.01 | normalized growth (locus YMR307W, strain GAS1, stronger effect = lower value): 0.994 | normalized growth (locus YNL153C, strain GIM3, stronger effect = lower value): 1.01 | normalized growth (locus YNL175C, strain NOP13, stronger effect = lower value): 0.98 | normalized growth (locus YNL197C, strain WHI3, stronger effect = lower value): 0.971 | normalized growth (locus YNL224C, strain SQS1, stronger effect = lower value): 0.999 | normalized growth (locus YOR083W, strain WHI5 (second series), stronger effect = lower value): 0.997 | normalized growth (locus YPL241C, strain CIN2, stronger effect = lower value): 1

O=[N+]([O-])c1ccc(-c2noc(-c3ccno3)n2)o1
normalized growth (locus YAR019C, strain CDC15, stronger effect = lower value): 0.0919 (active) | normalized growth (locus YBL105C, strain PKC1, stronger effect = lower value): 0.118 (active) | normalized growth (locus YBR135W, strain CKS1, stronger effect = lower value): 0.133 (active) | normalized growth (locus YBR136W, strain MEC1, stronger effect = lower value): 0.119 (active) | normalized growth (locus YBR160W, strain CDC28, stronger effect = lower value): 0.121 (active) | normalized growth (locus YDL017W, strain CDC7, stronger effect = lower value): 0.122 (active) | normalized growth (locus YDL028C, strain MPS1, stronger effect = lower value): 0.128 (active) | normalized growth (locus YDL101C, strain DUN1, stronger effect = lower value): 0.143 (active) | normalized growth (locus YDL108W, strain KIN28, stronger effect = lower value): 0.123 (active) | normalized growth (locus YDL132W, strain cdc53, stronger effect = lower value): 0.106 (active) | normalized growth (locus YDL214C, strain PRR2, stronger effect = lower value): 0.103 (active) | normalized growth (locus YDR052C, strain DBF4, stronger effect = lower value): 0.129 (active) | normalized growth (locus YDR054C, strain cdc34, stronger effect = lower value): 0.108 (active) | normalized growth (locus YDR226W, strain ADK1, stronger effect = lower value): 0.113 (active) | normalized growth (locus YDR477W, strain SNF1, stronger effect = lower value): 0.102 (active) | normalized growth (locus YER123W, strain YCK3, stronger effect = lower value): 0.113 (active) | normalized growth (locus YER133W, strain GLC7, stronger effect = lower value): 0.102 (active) | normalized growth (locus YFL009W, strain cdc4, stronger effect = lower value): 0.109 (active) | normalized growth (locus YFL029C, strain CAK1, stronger effect = lower value): 0.0982 (active) | normalized growth (locus YFR003C, strain YPI1, stronger effect = lower value): 0.126 (active) | normalized growth (locus YFR019W, strain FAB1, stronger effect = lower value): 0.104 (active) | normalized growth (locus YFR028C, strain CDC14, stronger effect = lower value): 0.0999 (active) | normalized growth (locus YGR040W, strain KSS1, stronger effect = lower value): 0.107 (active) | normalized growth (locus YGR052W, strain FMP48, stronger effect = lower value): 0.123 (active) | normalized growth (locus YGR092W, strain DBF2, stronger effect = lower value): 0.106 (active) | normalized growth (locus YHR030C, strain SLT2, stronger effect = lower value): 0.135 (active) | normalized growth (locus YHR079C, strain IRE1, stronger effect = lower value): 0.171 (active) | normalized growth (locus YHR082C, strain KSP1, stronger effect = lower value): 0.143 (active) | normalized growth (locus YHR205W, strain SCH9, stronger effect = lower value): -0.000394 (active) | normalized growth (locus YIL147C, strain SLN1, stronger effect = lower value): 0.129 (active) | normalized growth (locus YJL095W, strain BCK1, stronger effect = lower value): 0.141 (active) | normalized growth (locus YJL128C, strain PBS2, stronger effect = lower value): 0.117 (active) | normalized growth (locus YJL157C, strain FAR1, stronger effect = lower value): 0.107 (active) | normalized growth (locus YJR016C, strain ILV3, stronger effect = lower value): 0.0915 (active) | normalized growth (locus YJR066W, strain TOR1 (second series), stronger effect = lower value): 0.0932 (active) | normalized growth (locus YJR066W, strain TOR1, stronger effect = lower value): 0.125 (active) | normalized growth (locus YKL048C, strain ELM1, stronger effect = lower value): 0.115 (active) | normalized growth (locus YKL067W, strain YNK1, stronger effect = lower value): 0.0963 (active) | normalized growth (locus YKL101W, strain HSL1, stronger effect = lower value): 0.106 (active) | normalized growth (locus YKL193C, strain SDS22, stronger effect = lower value): 0.0909 (active) | normalized growth (locus YKL203C, strain TOR2, stronger effect = lower value): 0.104 (active) | normalized growth (locus YLR113W, strain HOG1, stronger effect = lower value): 0.2 (active) | normalized growth (locus YLR133W, strain CKI1, stronger effect = lower value): 0.0997 (active) | normalized growth (locus YLR403W, strain SFP1, stronger effect = lower value): 0.00715 (active) | normalized growth (locus YML070W, strain DAK1, stronger effect = lower value): 0.1 (active) | normalized growth (locus YMR001C, strain CDC5, stronger effect = lower value): 0.093 (active) | normalized growth (locus YMR205C, strain PFK2 (second series), stronger effect = lower value): 0.0958 (active) | normalized growth (locus YMR277W, strain FCP1, stronger effect = lower value): 0.0929 (active) | normalized growth (locus YNL006W, strain LST8, stronger effect = lower value): 0.104 (active) | normalized growth (locus YNL020C, strain ARK1, stronger effect = lower value): 0.101 (active) | normalized growth (locus YNL161W, strain CBK1, stronger effect = lower value): 0.103 (active) | normalized growth (locus YNL183C, strain NPR1, stronger effect = lower value): 0.138 (active) | normalized growth (locus YNL207W, strain RIO2, stronger effect = lower value): 0.0962 (active) | normalized growth (locus YNL222W, strain SSU72, stronger effect = lower value): 0.1 (active) | normalized growth (locus YNL307C, strain MCK1 (second series), stronger effect = lower value): 0.11 (active) | normalized growth (locus YOL078W, strain AVO1, stronger effect = lower value): 0.0939 (active) | normalized growth (locus YOL136C, strain PFK27, stronger effect = lower value): 0.124 (active) | normalized growth (locus YOR061W, strain CKA2, stronger effect = lower value): 0.0948 (active) | normalized growth (locus YOR119C, strain RIO1, stronger effect = lower value): 0.112 (active) | normalized growth (locus YOR231W, strain MKK1, stronger effect = lower value): 0.14 (active) | normalized growth (locus YOR329C, strain SCD5, stronger effect = lower value): 0.104 (active) | normalized growth (locus YPL031C, strain PHO85, stronger effect = lower value): 0.112 (active) | normalized growth (locus YPL153C, strain RAD53, stronger effect = lower value): 0.0949 (active) | normalized growth (locus YPL204W, strain HRR25, stronger effect = lower value): 0.106 (active) | normalized growth (locus YPL209C, strain IPL1, stronger effect = lower value): 0.105 (active) | normalized growth (locus YPL256C, strain CLN2, stronger effect = lower value): 0.178 (active) | normalized growth (locus YPR025C, strain CCL1, stronger effect = lower value): 0.111 (active) | normalized growth (locus YPR106W, strain ISR1, stronger effect = lower value): 0.132 (active) | normalized growth (locus YPR111W, strain DBF20, stronger effect = lower value): 0.149 (active) | normalized growth (strain NNK1, stronger effect = lower value): 0.104 (active) | normalized growth (strain TSCII, stronger effect = lower value): 0.0899 (active)
